Measurements: PubChem BioAssay AID624330 (Southern Research Specialized Biocontainment Screening …, 2012)
About 2,100 (0.62%) of roughly 340,000 compounds were called active.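 How the source made its calls: active means first-screen hits whose inhibition reached a set limit at any dose in the follow-up dose series; inconclusive means inhibition above the set first-screen limit but never retested; inactive means the rest.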 Only a sample is shown. Potency and affinity values are given separately.

Each molecule was assayed against Rac GTPase-activating protein 1 (Homo sapiens) (UniProt Q9H0H5) (assay: MgcRacGAP GTPase-activating activity inhibitors, confirmation, biochemical, ADP Hunter fluorescence, primary and confirmatory (AID 624330;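 further: fluorescence reports GDP produced by GAP-driven GTP hydrolysis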)). Details: MgcRacGAP-stimulated Rac1 GTP hydrolysis, at 30 µM, stronger effect = higher value, GST-tagged Rac1 F28L mutant substrate.
Rac GTPase-activating protein 1 (Homo sapiens), sequence (Q9H0H5 whole entry, looked up): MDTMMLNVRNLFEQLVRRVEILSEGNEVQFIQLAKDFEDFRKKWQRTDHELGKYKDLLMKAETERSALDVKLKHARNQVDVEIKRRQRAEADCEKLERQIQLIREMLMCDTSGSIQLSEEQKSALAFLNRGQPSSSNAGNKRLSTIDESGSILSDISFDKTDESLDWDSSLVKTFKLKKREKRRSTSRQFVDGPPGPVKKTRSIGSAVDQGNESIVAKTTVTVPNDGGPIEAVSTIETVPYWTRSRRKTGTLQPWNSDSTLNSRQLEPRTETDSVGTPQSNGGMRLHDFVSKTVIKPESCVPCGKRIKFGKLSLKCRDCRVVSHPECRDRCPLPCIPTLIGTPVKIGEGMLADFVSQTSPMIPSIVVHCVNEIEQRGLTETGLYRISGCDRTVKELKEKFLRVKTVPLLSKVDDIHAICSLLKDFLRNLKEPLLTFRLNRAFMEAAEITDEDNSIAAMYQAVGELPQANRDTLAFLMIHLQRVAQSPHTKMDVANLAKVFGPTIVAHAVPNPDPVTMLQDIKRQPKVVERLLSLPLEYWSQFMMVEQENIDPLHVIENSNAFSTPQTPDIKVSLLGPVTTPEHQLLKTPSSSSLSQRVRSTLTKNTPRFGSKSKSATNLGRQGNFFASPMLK

inhibition, inactive:
CCn1c(CNC(=O)c2ccco2)nnc1SCC(=O)c1ccccc1 13.1%
CCN(CC)S(=O)(=O)c1cccc(NC(=O)C(=O)c2c(-c3ccccc3)cc3ccccn23)c1 9%
O=C(/C=C/c1ccc(Cl)cc1)N1CCN(Cc2ccccc2)CC1 10.8%
CC(Oc1ccc(Br)cc1)C(=O)Nc1ccc(S(=O)(=O)Nc2nccs2)cc1 (configuration not stated) 3.41%
COc1ccc(NS(=O)(=O)c2cccc(C(=O)N/N=C/c3ccc(O)cc3)c2)cc1 16.4%
COc1ccc(/C=N/NC(=O)c2cc[n+]([O-])cc2)cc1OC 1.48%
COc1cc(/C=N/Nc2ccccc2)ccc1O 13%
COc1ccc(/C=N/NC(=O)c2cc[n+]([O-])cc2)cc1 2.43%
COc1cc(C=NCc2ccccc2)ccc1O 15.5%
COc1ccc(NS(=O)(=O)c2cccc(C(=O)NN=Cc3ccc(OC)c(O)c3)c2)cc1 22.5%
Cn1c(N/N=C\c2cccc(O)c2)cc(=O)n(C)c1=O 11.6%
COc1ccc(/C=N/Nc2cc(=O)n(C)c(=O)n2C)cc1OC 1.57%
Cc1ccc(C(=O)N2CCN(S(=O)(=O)c3ccc(C)c([N+](=O)[O-])c3)C2)cc1 6.42%
O=S(=O)(c1ccc(-c2csc(=Nc3ccccc3)n2CCCN2CCOCC2)cc1)N1CCOCC1 3.34%
CCCCCCCNC(=O)C1(CC2CC(c3ccc(Cl)cc3)=NO2)CCN(C(=O)Cc2ccc(F)cc2)CC1 (configuration not stated) 4.28%
Fc1ccc(CN2CCCN(Cc3nc(-c4ccc5c(c4)OCO5)no3)CC2)cc1 7.98%
CCCC(=O)Nc1ccc(C(=O)COC(=O)C2CC2)cc1 6.42%
Cc1cc(C)c(C(=O)N2CCCC(CNC(=O)C3(c4ccc(Cl)cc4)CC3)C2)c(=O)[nH]1 (configuration not stated) 6.3%
CNC(=O)c1ccc(CN(C)C(=O)c2cccc(S(=O)(=O)N3CCc4ccccc4C3)c2)cc1 15.5%
COc1ccc2[nH]c(C(=O)N/N=C/c3ccc(OC)c(O)c3)cc2c1 26.2%
COc1cc(C(=O)N/N=C/c2ccc3c(c2)c2ccccc2n3C)ccc1O 22.2%
COc1ccc(/C=N/NC(=O)c2ccc(C)cc2)cc1CN1CCN(c2ccc(F)cc2)CC1 11.1%
O=C(N/N=C/c1ccncc1)c1ccc(-n2cccc2)cc1 -9.21%
COc1ccc(/C=N/NC(=O)c2cc3cc(OC)c(OC)cc3[nH]2)cc1 10.7%
O=C(N/N=C/c1ccc(F)cc1)c1cc[n+]([O-])cc1 2.39%
COc1cc(/C=N/NC(=O)c2cc[n+]([O-])cc2)cc(OC)c1OC 7.29%
COc1ccc(/C=N\NC(=O)c2cc(O)c(O)c(O)c2)cc1CN1CCN(c2ccc(F)cc2)CC1 -36.7%
Cc1onc(-c2c(Cl)cccc2Cl)c1C(=O)N(C)Cc1ccccc1 12.4%
CC(=O)N1CCN(c2ccc(NC(=O)c3ccco3)cc2Cl)CC1 8.65%
Cc1sc2nc(SCC(=O)N3CCN(CCO)CC3)n(-c3ccccc3)c(=O)c2c1C 6.94%
CCC(Oc1cc(Cl)ccc1Cl)C(=O)NN1C(=O)C2C3CCC(C3=C(C)C)C2C1=O (configuration not stated) 4.3%
CCCCCCN1C[C@H](n2cc(COC(=O)c3ccccc3)nn2)[C@@H](O)C[C@@H]1c1ccc(C)cc1 2.5%
O=C(Nc1ccc(Cl)cc1)N[C@@H]1c2c(ccc3ccccc23)OC[C@@H]1CO -2.15%
COC(=O)c1c(-c2ccccc2)csc1NC1=NS(=O)(=O)c2ccccc21 -0.52%
COc1cc(OC)c(OC)cc1/C=N/NC(=O)c1ccc(CSc2nc(C)cc(C)n2)cc1 8.78%
COc1ccc(/C=N/NC(=O)c2ccc(CSc3nc(C)cc(C)n3)cc2)c(OC)c1OC 5.29%
COc1cc(/C=N/NC(=O)c2cccc(NC(=O)c3ccccc3Cl)c2)ccc1O 28.3%
COc1ccc(/C=N/NC(=O)C(=O)Nc2ccccn2)cc1OC 13.3%
C=CCOc1ccc(/C=N/NC(=O)C(=O)Nc2ccccn2)cc1OC -2.52%
COc1ccc(OC)c(/C=N/NC(=O)c2[nH]nc3c2CCc2ccccc2-3)c1 -0.52%
COc1ccc(/C=N/NC(=O)c2[nH]nc3c2CCc2ccccc2-3)cc1OC 11.3%
COc1ccccc1/C=N/NC(=O)c1cccc(NC(=O)c2ccccc2C)c1 6.03%
C[C@@H]1CN([C@@H](C)CO)C(=O)CCCn2cc(nn2)CO[C@H]1CN(C)S(=O)(=O)c1ccc(Oc2ccccc2)nc1 15.5%
C[C@@]12C(=O)Nc3cc(Cl)ccc3C(=O)N1[C@H]1c3cc(Br)ccc3OC[C@@H]1[C@@H]2c1ccccc1 11.9%
O=C(c1cc2nc(-c3ccc(F)cc3)cc(C(F)(F)F)n2n1)N1CCOCC1 10.3%
CCN1C(=O)[C@H]2[C@H]3CN=C(SCc4ccc(C(=O)OC)cc4)N3[C@@](CC)(C(=O)OC)[C@H]2C1=O 6.61%
O=C(Nc1ccc2nc(-c3cccnc3)[nH]c2c1)c1ccccc1F 5.15%
O=C(O)C1CC(c2ccc(F)cc2)=NO1 (configuration not stated) 1.2%
CC(C)[C@H](NC(=O)OCc1ccccc1)C(=O)OCC(=O)NC1CCCCC1 10.6%
Cc1nonc1CN(C)C(=O)CC1C(=O)NCCN1Cc1ccccc1F (configuration not stated) 2.81%
COc1cc(/C=N/Nc2ccc(C(=O)O)cc2)cc(OC)c1OC -9.42%
COc1cc(/C=C/C(=O)CC(=O)/C=C/c2ccc(O)c(OC)c2)ccc1O 27.8%
CCN(CC)c1ccc(/C=N/NC(=O)c2c[nH]c3ccccc23)cc1 30.9%
COc1ccc(/C=N/Nc2ccc(C(=O)O)cc2)cc1OC 12.8%
COc1ccc(OCCn2cc(/C=N/NC(=O)c3ccncc3)c3ccccc32)cc1 4.18%
Cc1ccc(OCCn2cc(/C=N/NC(=O)c3ccncc3)c3ccccc32)cc1 -10.1%
CC(/C=C/c1ccc(O)cc1)=NNc1ccccc1 31.4%
CCN(CC)c1ccc(/C=N\NC(=O)c2cccc3cc[nH]c23)cc1 21.1%
CN(C(=O)c1cccc(NC(=O)Cc2ccc(NC(=O)C3CCCN(S(=O)(=O)c4cccc([N+](=O)[O-])c4)C3)cc2)c1)C1CCCCC1 (configuration not stated) 3.08%
O=C(COc1ccc(Cl)cc1)NCc1nnc(SCC(=O)N2CCCc3ccccc32)o1 2.68%
COc1ccc(-c2nnc(NC(=O)Cc3ccccc3)o2)cc1 7.81%
COc1ccc(CN2CCOCCOCCOCC2)cc1 0.62%
C=CCn1c(=O)c2ccccc2n2c(SCC(=O)NCCc3ccccc3)nnc12 6.1%
CC(C)n1nc(C(=O)NCCc2ccc(S(N)(=O)=O)cc2)c2ccccc2c1=O 0.38%
COc1ccc(CN2C(=O)c3ccccc3C2=O)cc1C(=O)OCC(=O)NC1CCCCC1 7.94%
c1ccc2cc(CNCc3cccc4ccccc34)ccc2c1 13%
O=C(COC(=O)CN1CCSC1=O)Nc1ccc(F)cc1Cl 2.57%
O=C(NCC1COc2ccccc2O1)c1ccc(NC(=O)C2CCCO2)cc1 (configuration not stated) 10.6%
Cc1nnc(NC(=O)CCn2c(=O)oc3ccccc32)s1 4.88%
C=CCSc1ncccc1C(=O)NCCc1ccc(Cl)cc1 10.4%
COc1ccc(/C=N/NC(=O)C2(O)c3ccccc3-c3ccccc32)cc1 6.06%
O=C(N/N=C/c1ccccc1O)C1(O)c2ccccc2-c2ccccc21 8.51%
COc1ccccc1N(CC(=O)Nc1ccc(Cc2ccncc2)cc1)S(=O)(=O)c1ccccc1 0.87%
COc1ccc(C(=O)Nc2ccc3c(c2)n(C)c(=O)n3C)cc1OC 3.94%
O=S(=O)(Cc1ccccc1)N1CCN(C2Cc3ccccc3C2)CC1 9.97%
CCS(=O)(=O)N1CCN(C2Cc3ccccc3C2)CC1 13.9%
CCS(=O)(=O)N1CCN(C2CCC(C)CC2)CC1 (configuration not stated) 17.9%
CC1CCC(N2CCN(S(=O)(=O)Cc3ccccc3)CC2)CC1 (configuration not stated) 7.86%
Nc1cc2c(cc1Br)-c1ccccc1C2=NO 7.06%
COc1ccc(-c2nn(-c3ccccc3)cc2/C=N/Nc2ccc(Cl)c(C(=O)O)c2)cc1OC 13.5%
N#Cc1c(-c2ccccc2)nc(N2CCN(Cc3ccccc3)CC2)[nH]c1=O 0.49%
O=C(/C=C/c1cn(-c2ccccc2)nc1-c1cccnc1)NCCN1CCOCC1 11.7%
O=C(O)c1cc2ccc(O)cc2oc1=O 4.89%
O=c1oc2cc(O)ccc2cc1-c1ccccc1 15.9%
O=C(CCCc1nc2ccccc2s1)NC(c1ccccc1)c1ccccc1 6.29%
O=C(CN1N=C(c2ccccc2)CCC1=O)NCc1ccccc1 6.27%
COc1cc(CN(C)C(=O)C(=O)c2c[nH]c3ccccc23)ccc1O 8.17%
O=C(c1cc(-c2ccc(Cl)c(Cl)c2)on1)N1CCN(c2ccccc2)CC1 4.94%
COc1ccc(NC(=O)c2cccs2)cc1 8.32%
COc1ccccc1NC(=O)c1cccs1 0.52%
COc1cc(NC(=O)c2cccs2)c(OC)cc1NC(=O)c1cccs1 4.2%
COc1ccc(NC(=O)c2ccc(NC(=O)c3cccs3)cc2)cc1 2.51%
